Several values for one entry are separate records, joined by “and”; a condition that tells them apart may be missing. Equal entries are not always repeated. Out of some 300,000 compounds screened, about 3,200 (1.1%) were called active.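 How the source made its calls: active means inhibition above the campaign mean inhibition plus 3 SD (cut at about 35% in these data); inactive means the rest.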 This excerpt belongs to a sample that is enriched for actives.

Inhibition data for 86 compounds are collected here from PubChem BioAssay AID1974 (The Scripps Research Institute Molecular Screening Center, 2009).

The target of this assay is Glutathione S-transferase omega-1 (Homo sapiens) (UniProt P78417). The assay can be described thus: human GSTO1 enzyme inhibition – biochemical, fluorescence polarization, counter-screen for RBBP9 inhibitor project, primary screen (AID 1974).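 Further: 0% = GSTO1-1 with DMSO and 100% = wells lacking GSTO1-1 enzyme.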 The note with it: recombinant GSTO1, activity-based probe fluorescence polarization; at 5.96 µM; stronger effect = higher value. On the technique in general: In fluorescence polarisation assays a small probe gives low polarisation when free and higher when bound to something large.
Chain of Glutathione S-transferase omega-1 (Homo sapiens) (P78417 whole entry, looked up): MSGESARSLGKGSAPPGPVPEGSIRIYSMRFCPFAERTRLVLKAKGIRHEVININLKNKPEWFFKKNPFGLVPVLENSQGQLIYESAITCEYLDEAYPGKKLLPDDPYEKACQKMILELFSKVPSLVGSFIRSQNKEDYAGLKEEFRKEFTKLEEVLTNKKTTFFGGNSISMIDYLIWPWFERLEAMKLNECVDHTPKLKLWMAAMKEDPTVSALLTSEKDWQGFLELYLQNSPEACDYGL
The inhibition is the relative decrease from the control value, in per cent. As for `CCN(CC)CCn1c2c(c(SCC(=O)Nc3nc4ccccc4s3)nc1=O)CCCC2`, the inhibition is -6.43% (inactive).

For the compound `CC(C)(C)c1ccc(C(=O)NCc2ccco2)cc1`, the inhibition is -7.66% (inactive).

Regarding `COc1ccc(C(=O)Oc2ccc(-c3nnco3)cc2)cc1S(=O)(=O)N1CCOCC1`, the inhibition is 8.84% (inactive).

With `COc1ccc(N2CCN(S(=O)(=O)c3cc4c5c(c3)C(C)C(=O)N5CCC4)CC2)cc1` (stereo unspecified), the inhibition is 8.18% (inactive).

`[O-][n+]1ccc(OCc2ccccc2)cc1`: the inhibition was 10.9% (inactive).

As for `COc1ccc(CNC(=O)CNC(=O)c2sc3ccccc3c2Cl)cc1OC`, the inhibition is -3.56% (inactive).

On to `O=C(NCCCc1ccccc1)C1CCC(=O)N(CCc2ccc(Cl)cc2)C1` (stereo unspecified), for which the inhibition is -1.06% (inactive).

Consider `Cc1ccc(S(=O)(=O)Nc2nc3ccccc3nc2N2CCc3ccccc3C2)cc1`, for which the inhibition is 0.1% (inactive).

In the case of `O=C(c1cc2cc(Br)cc(Br)c2oc1=O)N1CCOCC1`, the inhibition is 5.88% (inactive).

With `CCOC(=O)c1ccc(NC(=O)c2c(N)n(C)c(=O)[nH]c2=O)cc1`, the inhibition is -7.15% (inactive).

In the case of `O=c1c(/C=N/O)coc2ccc(Cl)cc12`, the inhibition was 38.5% (active).

In the case of `Cc1[nH][nH]c(=O)c1C(c1ccc(-c2ccc(Cl)cc2)o1)c1c(C)[nH][nH]c1=O`, the inhibition was 65.6% (active).

As for `O=C(CNC(=O)c1cccnc1)N/N=C/c1cccnc1`, the inhibition is -0.23% (inactive).

Regarding `O=C(OCC(=O)N1CCCC1=O)c1cc(S(=O)(=O)N2CCOCC2)ccc1Cl`, the inhibition is 82% (active).

Consider `COc1ccc(-c2csc3ncnc(N4CCN(S(=O)(=O)c5cccc(F)c5)CC4)c23)cc1`, for which the inhibition is -26.4% (inactive).

For `CCCS(=O)(=O)Nc1c(C(=O)O)[nH]c2ccccc12`, the inhibition was 0.73% (inactive).

For the compound `NC(=O)NC(=O)C(OC(=O)CCNS(=O)(=O)c1ccccc1)c1ccccc1` (stereo unspecified), the inhibition is -0.72% (inactive).

With `Cc1cccc(NS(=O)(=O)c2cc(Cl)ccc2Cl)n1`, the inhibition was -9.4% (inactive).

For the compound `O=C(CCl)Nc1cccc(CP(=O)(c2ccccc2)c2ccccc2)c1`, the inhibition was 87.8% (active).

`CC(NC(=O)c1ccccc1F)c1cccc2ccccc12` (stereo unspecified): the inhibition was 2.21% (inactive).

Regarding `Cc1ccc(Cn2nnc3c(=O)[nH]c(C4CCN(S(=O)(=O)/C=C/c5ccccc5)CC4)nc32)cc1`, the inhibition is -24.4% (inactive).

Regarding `O=c1oc2ccccc2cc1-c1csc(Nc2ccc(O)cc2)n1`, the inhibition was 5.73% (inactive).

In the case of `CCOC(=O)C1=C(c2ccc(OC)cc2)C(=O)c2ccccc2C1=O`, the inhibition was 40.5% (active).

Consider `CC(C)CCN1CCN=C1N(C)C`, for which the inhibition was -2.91% (inactive).

In the case of `CN1CCN(c2ccc(NC(=O)c3ccccc3)cc2)CC1`, the inhibition was 2.04% (inactive).

As to `CCOC(=O)c1cc(NC(=O)c2cccnc2)ccn1`, the inhibition was 11.6% (inactive).

Regarding `CCN(CC(=O)Nc1c(F)cccc1F)C(=O)CN1c2cccc3cccc(c23)S1(=O)=O`, the inhibition was 0.89% (inactive).

On to `CCN1CC=C2C(C#N)=C(N)C(C#N)(C#N)[C@H](c3ccoc3)[C@H]2C1`, for which the inhibition is 38% (active).

`NNC(=O)c1oc2nc(-c3ccccc3)cc(-c3ccco3)c2c1N`: the inhibition is 38.1% (active).

In the case of `O=C(CCCn1c(SCC(=O)c2ccc(F)cc2)nc2ccccc2c1=O)NCc1ccco1`, the inhibition is 5.62% (inactive).

On to `COc1ccccc1C(=O)NCCC(=O)NN1C(=O)NC2(CCCCC2)C1=O`, for which the inhibition is 0.1% (inactive).

Turning to `Cc1[nH][nH]c(=O)c1C(c1ccc2c(c1)OCO2)c1c(C)[nH][nH]c1=O`, the inhibition is 17.4% (inactive).

`C#CCOCCOCCOCCNc1nc(N2CCN(C(=O)CCCCCCCCCCNC(=O)[C@H]([C@@H](C)CC)n3cc(CCCCN=C(N)N)nn3)CC2)nc(N2CCN(C(=O)CCCCCCCCCCNC(=O)[C@H](CO)n3cc(CCCSC)nn3)CC2)n1`: the inhibition is 0.8% (inactive).

`CCN1CCN(c2ccc(S(=O)(=O)N3CCCCC3)cc2NC(=O)c2cccc(NC(C)=O)c2)CC1`: the inhibition was 0.88% (inactive).

For the compound `CCc1ccc(Nc2n[n+](-c3ccccc3)c(-c3cccc(Cl)c3Cl)s2)cc1`, the inhibition is 5.75% (inactive).

In the case of `Cc1cc(C)c(S(=O)(=O)NCC(c2ccc3c(c2)OCO3)N2CCOCC2)c(C)c1` (stereo unspecified), the inhibition is 3.98% (inactive).

Regarding `CC(Oc1cccc(Cl)c1)C(=O)Nc1ccc(S(=O)(=O)Nc2ncccn2)cc1` (stereo unspecified), the inhibition is -7.06% (inactive).

As to `C/C(CCC(=O)OC[C@H]1O[C@H](C#Cc2ccccc2)C=C[C@@H]1Oc1ccc(C)cc1)=N\OC[C@@H](O)[C@H]1O[C@@H]2OC(C)(C)O[C@@H]2[C@H]1O`, the inhibition was 3.31% (inactive).

For the compound `CN(CC(=O)Nc1cccc(F)c1)C(=O)C1CSC2(C)CCC(=O)N12` (stereo unspecified), the inhibition was -10.9% (inactive).

As to `CC1(C)Cc2ccccc2-c2nc(CN3CCOCC3)[nH]c(=O)c21`, the inhibition is -0.05% (inactive).

For the compound `CCCC1C(=O)N2C(N(C)C)=Nc3ccc(C)cc3N2C1=O` (stereo unspecified), the inhibition was -1.7% (inactive).

In the case of `Cc1cccc(N2CC(C(=O)Nc3ccccc3N3CCCC3)CC2=O)c1C` (stereo unspecified), the inhibition was -3.75% (inactive).

In the case of `CCCCN(C1CCS(=O)(=O)C1)S(=O)(=O)c1ccc(C(C)C)cc1` (stereo unspecified), the inhibition was -0.04% (inactive).

On to `Cc1cc(Cl)c(S(=O)(=O)NCC2CCCO2)cc1OCC(N)=O` (stereo unspecified), for which the inhibition is -0.4% (inactive).

`Cc1ccc(/C=C2/SC(=S)N(CCC(=O)NCCCN3CCOCC3)C2=O)cc1`: the inhibition is 36.4% (active).

On to `CCC(c1nnc(SCC(=O)NNC(=O)c2ccccc2)n1Cc1ccccc1)N(C)C` (stereo unspecified), for which the inhibition is 1.64% (inactive).

As to `COc1ccccc1CN1CC(C(=O)NCCc2cn[nH]c2)CCC1=O` (stereo unspecified), the inhibition was -2.71% (inactive).

As to `O=C(c1ccncc1)N1CCN(S(=O)(=O)c2cc(C(F)(F)F)cc(C(F)(F)F)c2)CC1`, the inhibition is 2.8% (inactive).

`O=C(CN1C(=O)NC2(CCCC2)C1=O)OCCOc1ccc(F)cc1`: the inhibition was 8.87% (inactive).

`O=C(CCl)NNc1cccc(Cl)n1`: the inhibition is 50.5% (active).

Turning to `CCOC(=O)N1CCC(NC(=O)COc2cc(=O)n(C)c3ccccc23)CC1`, the inhibition is -3.88% (inactive).

In the case of `COC1=C(N2CCOCC2)C(=O)c2ccccc2C1=O`, the inhibition was 57.8% (active).

For `COc1ccc(NC(=O)CSc2nnc(Cc3ccccc3)c(=O)n2N)cc1`, the inhibition was 36.1% (active).

In the case of `CO[C@@H]1[C@@H](OC(N)=O)[C@@H](O)C(Oc2ccc3c(O)c(NC(=O)c4ccc(O)c(CC=C(C)C)c4)c(=O)oc3c2C)OC1(C)C` (stereo partly specified), the inhibition is 2.82% (inactive).

For the compound `Cc1cc(C)cc(NC(=O)NCc2ccccn2)c1`, the inhibition is 0.33% (inactive).

As to `CCN(C(=O)CSc1ncnc2c1cnn2-c1ccccc1)C1CCS(=O)(=O)C1` (stereo unspecified), the inhibition was -42.3% (inactive).

For the compound `Cc1cc(O)c(Sc2ccccc2)c(=O)o1`, the inhibition was 10.2% (inactive).

Consider `CCN(CC(=O)NCc1cccs1)C(=O)c1ccc(OC)c(S(=O)(=O)N2CCOCC2)c1`, for which the inhibition is 11.9% (inactive).

Consider `Cc1nn(-c2ccccc2)c(C)c1NC(=O)COc1ccc(Cl)cc1Cl`, for which the inhibition was 8.17% (inactive).

In the case of `C/C(=N\NC(=O)CC(C)C)c1c(C(F)(F)F)[nH]n(-c2nc3ccccc3s2)c1=O`, the inhibition was -27.6% (inactive).

For the compound `NC(=O)CSc1nnc(NC(=O)c2ccc3ccccc3c2)s1`, the inhibition was -7.13% (inactive).

Take `C[n+]1ccccc1C1CCCC/C1=N\Nc1ccc([N+](=O)[O-])cc1[N+](=O)[O-]` (stereo unspecified): the inhibition is 45.5% (active).

For `O=C(O)Cc1csc(-c2cccc(Oc3ccccc3)c2)n1`, the inhibition was 2.72% (inactive) and 8.12% (inactive).

Consider `Cc1nn(CC(=O)Nc2nc3ccccc3s2)c(C)c1[N+](=O)[O-]`, for which the inhibition was 11.3% (inactive).

For `Cc1c(C)n2c(SCC(=O)N3CCCC3)nnc2[nH]c1=O`, the inhibition is 4.38% (inactive).

Take `COc1ccc(N(C(=O)c2cccnc2)S(=O)(=O)c2ccc(OC)c(OC)c2)cc1`: the inhibition was 8.53% (inactive).

On to `COc1ccc(S(=O)(=O)NCCCc2ccccc2)cc1`, for which the inhibition was 6.84% (inactive).

Consider `CCCN1CC=C2C(C#N)=C(N)C(C#N)(C#N)C(c3cc(OC)ccc3OC)C2C1` (stereo unspecified), for which the inhibition was 3.38% (inactive).

As for `COc1ccc(C(=O)OCC(=O)c2ccc(Cl)s2)c(OC)c1OC`, the inhibition was 2.69% (inactive).

On to `Cc1ccc(NC(=O)C2CC(=O)N(c3ccc4c(c3)OCCO4)C2)cc1S(=O)(=O)N1CCCCCC1` (stereo unspecified), for which the inhibition is 0.87% (inactive).

On to `CC(=O)N1CCN(C(=O)c2cc(-c3ccc(C)o3)nc3ccccc23)CC1`, for which the inhibition is 5.42% (inactive).

In the case of `O=C(CCN1C(=O)c2ccccc2C1=O)NCCN1CCOCC1`, the inhibition was 6.46% (inactive).

As to `Clc1ccc(N/N=C/c2cccs2)nn1`, the inhibition is 6.83% (inactive).

In the case of `COC(=O)CCCC1=CC2=CC(=O)C(C)(OC(=O)c3cccs3)C(=O)C2=CN1c1cccc(C#N)c1` (stereo unspecified), the inhibition was 10.6% (inactive).

Regarding `O=C(NCCCN1CCCC1=O)c1ccc(S(=O)(=O)Nc2ccccc2)cc1`, the inhibition was 0.39% (inactive).

For the compound `COc1ccccc1CCCNC(=O)C1CCC(=O)N(CCN2CCOCC2)C1` (stereo unspecified), the inhibition is 63.1% (active).

Turning to `CCN(CC(=O)Nc1c(F)cccc1F)C(=O)C1CCC1`, the inhibition is 0.37% (inactive).

As for `COc1cc(CC(=O)Nc2nc(-c3ccc(F)c(F)c3)cs2)cc(OC)c1OC`, the inhibition was -6.41% (inactive).

Regarding `Cc1ccsc1/C=N/NC(=O)Cc1cc(=O)[nH][nH]1`, the inhibition was 37.2% (active).

Consider `COc1ccc2c(c1)SC(C)CC2=O` (stereo unspecified), for which the inhibition was -1.85% (inactive).

For `CC[N+](C)(CC)CCC[n+]1c(-c2ccccc2)c2cc(N)ccc2c2ccc(N)cc21`, the inhibition is 92.8% (active).

Turning to `COc1ccc(C(C(=O)NC2CCCCC2)N(C(=O)c2snc(C(N)=O)c2N)c2ccccc2OC)cc1` (stereo unspecified), the inhibition was -5.23% (inactive).

On to `O=[N+]([O-])c1ccc(N=Cc2c(O)ccc3ccccc23)cc1`, for which the inhibition was 37.5% (active).

Consider `COC1(C2=NCCN2)COc2ccccc2O1` (stereo unspecified), for which the inhibition is 10.3% (inactive).

For `CC1=C(N2CCN(c3ncccn3)CC2)CCC1=O`, the inhibition was -2.06% (inactive).

`CC(C)CNC(=O)C(=O)Nc1ccc(N(C)C)cc1`: the inhibition is 4.12% (inactive).
